According to the supplement of paper PMC7695840:
Structures can show the parent of a compound that is named as a salt.

Experiments:
[1] = tested on: Staphylococcus aureus MW2 delta-mecA (mecA-); assay: normalized GFP fluorescence (growth of mecA- strain) (fraction of control range); higher = more growth of mecA- strain; details: compound concentration: 150 uM; cefoxitin: subinhibitory; fluorescent label: GFP
Summary of the method: (§1)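 Pre-induced S. aureus MW2 cells carrying the gene (DsRed) and deletion cells lacking it (GFP) were combined 1:1 in LB containing a subinhibitory antibiotic dose set each day, then dispensed at 5 µL/well onto 150 μM compound (1.5% DMSO) in 1536-well plates as a single replicate. After 20 h at 37 °C and 90% humidity without shaking, DsRed (540/590) and GFP (485/520) were read. Each channel was scaled per plate between the medians of the single-strain controls, and plates with high untreated ratios and rows with DsRed/GFP >10 were excluded.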

[2] = tested on: Staphylococcus aureus MW2 (mecA+); assay: normalized DsRed fluorescence (growth of mecA+ strain) (fraction of control range); higher = more growth of mecA+ strain; details: compound concentration: 150 uM; cefoxitin: subinhibitory; fluorescent label: DsRed
Summary of the method: as §1

| SMILES | normalized GFP fluorescence [1] | normalized DsRed fluorescence [2] |
| --- | --- | --- |
| C[N+](C)(C)CCOC(N)=O | 0.245 | 0.816 |
| CCCCC1C(=O)N(c2ccccc2)N(c2ccccc2)C1=O [Phenylbutazone (Butazolidin, Butatron)] | 0.207 | 0.436 |
| CN(C)C(=N)NC(=N)N | 0.544 | 0.887 |
| CNC[C@@H](O)c1ccc(O)c(O)c1 [L-Adrenaline (Epinephrine)] | 0.385 | 0.715 |
| CCOc1cc([C@@H](CS(C)(=O)=O)N2C(=O)c3cccc(NC(C)=O)c3C2=O)ccc1OC | 0.254 | 0.579 |
| CCN(CC)C(=O)N1CCN(C)CC1 | 0.599 | 0.455 |
| CC(C)Oc1ccc2c(=O)c(-c3ccccc3)coc2c1 [Ipriflavone] | 0.362 | 0.57 |
| NCC(=O)CCC(=O)O | 0.315 | 1.12 |
| CN(C)CCCN1c2ccccc2CCc2ccccc21 | 0.0133 | 1.83 |
| Oc1cccc(O)c1 | 0.565 | 0.516 |
| Cc1ncc(C[n+]2csc(CCO)c2C)c(N)n1 | 0.111 | 1.23 |
| CNNCc1ccc(C(=O)NC(C)C)cc1 | 0.425 | 0.606 |
| CC(C)(C(=O)O)c1ccc(C(O)CCCN2CCC(C(O)(c3ccccc3)c3ccccc3)CC2)cc1 (stereo not given) | 0.393 | 1.03 |
| O=C(OOC(=O)c1ccccc1)c1ccccc1 | 0.437 | 0.519 |
| OC(CCN1CCCCC1)(c1ccccc1)C1CC2C=CC1C2 (stereo not given) [Biperiden hydrochloride] | 0.119 | 0.714 |
| Clc1ccc(C(c2ccccc2Cl)C(Cl)Cl)cc1 (stereo not given) | 0.148 | 0.731 |
| CCN(CC)CCNC(=O)c1cc(Cl)c(N)cc1OC | 0.639 | 0.756 |
| CCC1(c2ccccc2)NC(=O)N(C)C1=O (stereo not given) | 0.794 | 0.963 |
| CCn1cc(C(=O)O)c(=O)c2cc(F)c(N3CCNCC3)nc21 [Enoxacin (Penetrex)] | 0.206 | 0.928 |
| CC(=O)N(CC(O)CO)c1c(I)c(C(=O)NCCO)c(I)c(C(=O)NCC(O)CO)c1I (stereo not given) | 0.914 | 0.86 |
| CN1CCN(C2=Nc3ccccc3Oc3ccc(Cl)cc32)CC1 | 0.35 | 1.01 |
| CN/C(=N\CCSCc1nc[nH]c1C)NC#N | 0.567 | 1.05 |
| Nc1nc(=O)c2nc(CNc3ccc(C(=O)N[C@@H](CCC(=O)O)C(=O)O)cc3)cnc2[nH]1 | 0.21 | 0.831 |
| OC(Cn1cncn1)(Cn1cncn1)c1ccc(F)cc1F | 0.417 | 0.746 |
| CCCNC(=O)NS(=O)(=O)c1ccc(Cl)cc1 | 0.221 | 0.489 |

| SMILES | normalized GFP fluorescence [1] | normalized DsRed fluorescence [2] |
| --- | --- | --- |
| CC1(C)O[C@@H]2[C@@H](CO[C@@]3(COS(N)(=O)=O)OC(C)(C)O[C@@H]23)O1 | 0.798 | 0.547 |
| Cc1nc(-c2ccc(OCC(C)C)c(C#N)c2)sc1C(=O)O [Febuxostat (Uloric)] | 0.0973 | 0.396 |
| O=C(c1ccc(F)cc1)C1CCN(CCn2c(=O)[nH]c3ccccc3c2=O)CC1 | 0.217 | 0.83 |
| O=C1Cc2cc(CCN3CCN(c4nsc5ccccc45)CC3)c(Cl)cc2N1 | 0.33 | 0.989 |
| COc1cc2nc(N3CCN(C(=O)c4ccco4)CC3)nc(N)c2cc1OC | 0.593 | 0.809 |
| NC(=O)c1ncn([C@@H]2O[C@H](CO)[C@@H](O)[C@H]2O)c1N [AICAR (Acadesine)] | 0.547 | 0.71 |
| OCc1ccccc1O | 0.351 | 0.713 |
| CCOC(=O)C(C)(C)Oc1ccc(Cl)cc1 | 0.258 | 0.633 |
| CN1[C@@H]2CC[C@H]1C[C@@H](OC(=O)c1c[nH]c3ccccc13)C2 [Tropisetron] | 0.528 | 0.582 |
| COc1ccccc1N1CCN(CCCNc2cc(=O)n(C)c(=O)n2C)CC1 [Urapidil hydrochloride] | 0.413 | 0.557 |
| Cc1nc(=O)c2cc(CN(C)c3ccc(C(=O)N[C@@H](CCC(=O)O)C(=O)O)s3)ccc2[nH]1 [Raltitrexed (Tomudex)] | 0.657 | 0.532 |
| CCS(=O)(=O)CCn1c([N+](=O)[O-])cnc1C | 0.603 | 1.08 |
| COc1cc2nc(N3CCN(C(=O)C4CCCO4)CC3)nc(N)c2cc1OC (stereo not given) [Terazosin HCl (Hytrin)] | 0.321 | 0.745 |
| O=NN(CCCl)C(=O)NCCCl | 0.549 | 0.898 |
| Cc1nc(Nc2ncc(C(=O)Nc3c(C)cccc3Cl)s2)cc(N2CCN(CCO)CC2)n1 | 0.0741 | 0.816 |
| Cc1cccc(C)c1OCC(=O)N[C@@H](Cc1ccccc1)[C@@H](O)C[C@H](Cc1ccccc1)NC(=O)[C@H](C(C)C)N1CCCNC1=O [Lopinavir (ABT-378)] | 0.126 | 0.671 |
| CNCC[C@@H](Oc1ccccc1C)c1ccccc1 | 0.319 | 0.638 |
| NC[C@@H]1O[C@H](O[C@H]2[C@@H](O)[C@H](O[C@@H]3[C@@H](O)[C@H](N)C[C@H](N)[C@H]3O[C@H]3O[C@H](CN)[C@@H](O)[C@H](O)[C@H]3N)O[C@@H]2CO)[C@H](N)[C@@H](O)[C@@H]1O | 0.217 | 0.718 |
| O.O.O.O.O.O.O.O.O.O.O.O.O.O.O.O.O.O.O.O.O=S(=O)([O][Al])OC[C@H]1O[C@@](COS(=O)(=O)[O][Al])(O[C@H]2O[C@H](COS(=O)(=O)[O][Al])[C@@H](OS(=O)(=O)[O][Al])[C@H](OS(=O)(=O)[O][Al])[C@H]2OS(=O)(=O)[O][Al])[C@@H](OS(=O)(=O)[O][Al])[C@@H]1OS(=O)(=O)[O][Al].[Al] | 0.405 | 0.842 |
| CCC(C)n1ncn(-c2ccc(N3CCN(c4ccc(OCC5COC(Cn6cncn6)(c6ccc(Cl)cc6Cl)O5)cc4)CC3)cc2)c1=O (stereo not given) | 0.389 | 0.642 |
| CC(=O)O[C@]1(C(C)=O)CC[C@H]2[C@@H]3C=C(Cl)C4=CC(=O)[C@@H]5C[C@@H]5[C@]4(C)[C@H]3CC[C@@]21C | 0.239 | 0.593 |
| COc1c2occc2cc2ccc(=O)oc12 | 0.476 | 0.402 |
| CC1=C(CC(=O)O)c2cc(F)ccc2/C1=C\c1ccc([S+](C)[O-])cc1 (stereo not given) | 0.33 | 0.476 |
| C[C@]12C=CC(=O)N[C@@H]1CC[C@@H]1[C@@H]2CC[C@]2(C)[C@@H](C(=O)Nc3cc(C(F)(F)F)ccc3C(F)(F)F)CC[C@@H]12 [Dutasteride] | 0.284 | 0.52 |
| O=C(/C=C/c1cccc(S(=O)(=O)Nc2ccccc2)c1)NO [Belinostat (PXD101)] | 0.364 | 1.16 |

| SMILES | normalized GFP fluorescence [1] | normalized DsRed fluorescence [2] |
| --- | --- | --- |
| CC1(C)S[C@@H]2[C@H](NC(=O)Cc3ccccc3)C(=O)N2[C@H]1C(=O)O | 0.0214 | 0.0849 |
| C#C[C@]1(O)CC[C@H]2[C@@H]3CCc4cc(O)ccc4[C@H]3CC[C@@]21C [Ethinyl Estradiol] | 0.246 | 0.449 |
| CC(=O)OCC(=O)[C@@]12OC(C)(C)O[C@@H]1C[C@H]1[C@@H]3C[C@H](F)C4=CC(=O)C=C[C@]4(C)[C@@]3(F)[C@@H](O)C[C@@]12C | 0.439 | 0.736 |
| COC(=O)C1=C(C)NC(C)=C(C(=O)OCCN2CCN(C(c3ccccc3)c3ccccc3)CC2)C1c1cccc([N+](=O)[O-])c1 (stereo not given) | 0.002 | 0.944 |
| CC(=O)OCC(=O)[C@@]12N=C(C)O[C@@H]1C[C@H]1[C@@H]3CCC4=CC(=O)C=C[C@]4(C)[C@H]3[C@@H](O)C[C@@]12C | 0.231 | 0.567 |
| C[C@H](N)[C@H](O)c1cccc(O)c1 | 0.482 | 0.581 |
| CCCCc1nc(Cl)c(CO)n1Cc1ccc(-c2ccccc2-c2nnn[nH]2)cc1 | 0.297 | 0.864 |
| NC(=O)c1ncn([C@@H]2O[C@H](CO)[C@@H](O)[C@H]2O)n1 | 0.38 | 0.58 |
| Cc1ccccc1N1C(=O)c2cc(S(N)(=O)=O)c(Cl)cc2NC1C (stereo not given) | 0.113 | 1.33 |
| COc1cc2c(cc1Cc1cccc(Cl)c1F)c(=O)c(C(=O)O)cn2[C@H](CO)C(C)C [Elvitegravir (GS-9137)] | 0.0202 | 0.102 |
| N#C[C@@H]1CCCN1C(=O)CNC12CC3CC(CC(O)(C3)C1)C2 [Vildagliptin (LAF-237)] | 0.68 | 0.519 |
| O=C(Oc1ccccc1C(=O)O)c1ccccc1O | 0.297 | 0.236 |
| CC[C@@H](CO)NCCN[C@@H](CC)CO | 0.377 | 0.991 |
| COc1cc(CNC(=O)CCCC/C=C/C(C)C)ccc1O | 0.0346 | 0.539 |
| CN(C)CCOC(c1ccccc1)c1ccccc1 | 0.272 | 0.789 |
| CCOC(=O)N1CCC(=C2c3ccc(Cl)cc3CCc3cccnc32)CC1 | -0.02 | 0.807 |
| OCc1cccnc1 | 0.896 | 0.471 |
| CC1(C)O[C@@H]2C[C@H]3[C@@H]4CCC5=CC(=O)CC[C@]5(C)[C@@]4(F)[C@@H](O)C[C@]3(C)[C@]2(C(=O)CCl)O1 | 0.195 | 0.844 |
| O=C(O)C[C@H](O)C[C@H](O)/C=C/c1c(C2CC2)nc2ccccc2c1-c1ccc(F)cc1 [Pitavastatin calcium (Livalo)] | -0.0148 | 0.559 |
| CCCCCCCCCCC[C@@H](C[C@@H]1OC(=O)[C@H]1CCCCCC)OC(=O)[C@H](CC(C)C)NC=O | 0.94 | 0.482 |
| CCOC(=O)[C@H](CCc1ccccc1)N[C@@H](C)C(=O)N1[C@H](C(=O)O)C[C@H]2CCCC[C@@H]21 | 0.598 | 0.51 |
| CN(CCOc1ccc(CC2SC(=O)NC2=O)cc1)c1ccccn1 (stereo not given) | 0.341 | 0.876 |
| CCC1=C[C@@H]2CN(C1)Cc1c([nH]c3ccccc13)[C@@](C(=O)OC)(c1cc3c(cc1OC)N(C)[C@H]1[C@@](O)(C(=O)OC)[C@H](OC(C)=O)[C@]4(CC)C=CCN5CC[C@]31[C@@H]54)C2 [Vinorelbine (Navelbine)] | 0.108 | 0.921 |
| Cc1cn(-c2cc(NC(=O)c3ccc(C)c(Nc4nccc(-c5cccnc5)n4)c3)cc(C(F)(F)F)c2)cn1 [Nilotinib (AMN-107)] | 0.547 | 0.566 |
| CCC(=O)O[C@]1(C(=O)SCF)[C@H](C)C[C@H]2[C@@H]3C[C@H](F)C4=CC(=O)C=C[C@]4(C)[C@@]3(F)[C@@H](O)C[C@@]21C | 0.777 | 0.959 |
